Assay outcomes as filed in PubChem BioAssay.
HCMV antiviral: blocks human cytomegalovirus replication; HFF cells, HCMV-luciferase reporter, 72 h; stronger effect = lower value; activity change, negative = inhibition, % at 57.5 µM; AID 1259415; 410,000 tested, 4.5% active; in the data active = activity change below about -60%; inconclusive = no clear call, values can overlap the other calls; inactive = above about -39%
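Inhibition of viral replication was scored as loss of reporter luminescence in HFFs infected with HCMV-luciferase (MOI 1 PFU/cell) for 72 h; compounds tested at 2 doses, normalized to buffer and Salinomycin controls.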
Pf growth 48h: inhibits P. falciparum growth in the first generation, 48 h; 310,000 tested, 5.9% active; P. falciparum luciferase growth in erythrocytes, 48 h; Potency, µM (highest dose often 28.7 µM), for inactives: at the top dose activity change, negative = inhibition, actives largely listed as inhibitors; AID 504832; also: potency is read from the fitted curve at half-maximal effect
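A one-generation exposure of luciferase-tagged malaria parasites in RPMI 1640/Albumax erythrocyte culture, 37 C and 5% CO2. Inhibition is inferred from decreased luminescence after adding detection reagent.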
HCV inhibitor: inhibitors of hepatitis C virus infection | Huh7.5.1 HCVcc-Cre infection, luciferase reporter, 44 h | Potency, µM (series often up to 41.8 µM), without a hit: at the highest dose activity change, negative = inhibition, most hits filed as inhibitors | 340,000 tested, 3.4% active | AID 651820; also: potency is read from the fitted curve at half-maximal effect
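Cells seeded at 1,000/well and cultured 4 h, then compounds added followed by HCVcc-Cre virus (~0.5 moi). After 44 h further culture, luciferase substrate was added, plates held 15 min at room temperature, and luminescence read for 15 sec.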
Pf growth 96h: inhibits malaria parasite growth, 96 h; P. falciparum luciferase reporter growth, 96 h; Potency, µM (doses to about 28.7 µM), inactives show at the top dose activity change, negative = inhibition, most hits filed as inhibitors; 320,000 tested, 6.9% active; also: potency is read from the fitted curve at half-maximal effect
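Two-generation exposure (96 h) targets delayed-death phenotype. Reporter parasites carrying integrated firefly luciferase, in red cells at 2% hematocrit and 0.05% parasitemia final, kept at 37 C, 5% CO2; luminescence loss indicates inhibition.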
* = called active by the depositor; ? = inconclusive; nt = no result shown. Sampled rows, rich in hits. Any-hit rate of the full collection: about 13%. Unless noted, calls follow the shape of the dose curve; as a rule, active = well fitted inhibition curve with a large enough effect; inconclusive = small, poorly fitted or top-dose-only effect, or another doubt; inactive = no such curve, though single readings can be large or run the other way. % is scaled to controls: 0 for no effect and ±100 for the full control effect.

SMILES	HCMV antiviral	Pf growth 48h	HCV inhibitor	Pf growth 96h
CCO[C@@H]1OC(C(=O)N2CCN(Cc3ccc4c(c3)OCO4)CC2)=C[C@H](c2ccc3c(c2)OCO3)[C@H]1CCCO	1	?	2%	3.3µM*
Cc1cccn2c(=O)c(C(=O)NCc3ccccc3Cl)c(O)nc12	-5	nt	nt	nt
Cc1cc(C)n(-c2ncnc3sc4c(c23)CCCC4)n1	8	-12%	10%	13µM*
CCc1nc2c(cnn2-c2ccc(Cl)cc2)c(=O)n1-c1ccc(OC)cc1	-37	18%	11µM*	?
Cc1ccc(N(C)S(=O)(=O)c2cccc(C(=O)NCCCN3CCCC3=O)c2)cc1	0	?	0%	?
O=C(c1cc(-c2cccs2)nn1-c1ccccc1)N1CCN(S(=O)(=O)c2ccccc2)CC1	-29	10µM*	?	4.1µM*
Cc1cccc(N2CCN(CCNC(=O)Nc3ccc(Cl)cc3)CC2)c1C	-99*	nt	nt	nt
COc1ccc(CCNC(=O)CN(c2ccc(C)cc2)S(=O)(=O)c2ccc(OC)cc2)cc1	-8	nt	nt	nt
O=C(Cn1ncn2c(cc3sccc32)c1=O)NCCc1ccccc1	15	nt	nt	nt
CC(=O)Nc1sc2c(c1C(c1ccccc1)N1CCOCC1)CCCC2 (configuration not stated)	-28	?	36%	nt
Cc1ccc(CNC(=O)C2CCCN(S(=O)(=O)c3cccc4nsnc34)C2)cc1 (configuration not stated)	2	nt	nt	nt
Cc1ccc(S(=O)(=O)N2CCN(Cc3cc(Br)ccc3O)CC2)cc1	-4	nt	nt	nt
CN(CCCN1CCOCC1)Cc1cn(C)nc1-c1ccccc1F	15	0%	1%	5.9µM*
CCOC(=O)N1CCC(NC(=S)Nc2ccc3nc(N4CCN(C)CC4)cc(C)c3c2)CC1	-31	?	10µM*	-21%
COc1ccc2c(c1OC)c(=O)n1c3ccc(OC(C)C(=O)NCCCN4CCOCC4)cc3c3ccnc2c31 (configuration not stated)	nt	3.7µM*	?	4.1µM*
CC(=O)c1ccc(NC(=O)c2ccc(S(=O)(=O)N3CCCC3)cc2)cc1	-11	?	-7%	?
Cc1nn(C(C)C(=O)Nc2ccccc2C(F)(F)F)c(=O)c2c1sc1ccccc12 (configuration not stated)	16	nt	nt	nt
ClC(/C=N/n1cnnc1)=C/c1ccccc1	42	12µM*	?	12µM*
CCOC(=O)CNC(=O)c1cc(OC)cc(OC)c1	12	29%	?	0.93µM*
CCNc1nc(NCC)n2c(SCC(=O)Nc3ccc(C)c(C)c3)nnc2n1	17	9.3µM*	0%	-33%
C=CCN=C(NC#N)SC	-6	0.23µM*	22%	26%
O=C1CSC(c2cn(-c3ccccc3)nc2-c2cccs2)N1CC1CCCO1 (configuration not stated)	-26	12µM*	?	8.3µM*
Cc1ccc(Cn2nc(C)c(C(=O)N3CCN(S(=O)(=O)/C=C/c4ccccc4)CC3)c2C)cc1	-31	6.6µM*	?	3.3µM*
Cc1ccc(C)c(N2CCN(C(=O)NCc3noc4ccccc34)CC2)c1	4	nt	nt	nt
Cc1cc(=O)oc2c3c(cc(OCC(=O)NCc4ccccc4)c12)OC(C)(C)CC3	57	?	5.6µM*	12µM*
SMILES	HCMV antiviral	Pf growth 48h	HCV inhibitor	Pf growth 96h
COC(=O)c1ccccc1NC(=O)CSc1nc(Nc2ccccc2)nc(N2CCOCC2)n1	-25	9.3µM*	?	-10%
Cc1ccc(-c2c[n+](CC(=O)Nc3ccccc3C)c3n2CCC3)cc1	55	?	0%	6.6µM*
CCCC(=O)NC1=C(Cl)C(=O)c2ccccc2C1=O	?	nt	3.2µM*	nt
CCOc1ccccc1NC(=O)CN1C(=O)CC(c2ccc(C)c(C)c2)=Nc2ccccc21	95	nt	nt	nt
O=C(CSc1ccc(Br)cc1)Nc1cccc(S(=O)(=O)N2CCOCC2)c1	6	?	?	-3%
CCCn1nc(C(=O)Nc2ccc3nc(N4CCOCC4)sc3c2)ccc1=O	-76*	?	?	?
CC[C@@]1(O)C(=O)OCc2c1cc1n(c2=O)Cc2cc3c(NC(=O)CN)cccc3nc2-1	-98*	?	-17%	7.4µM*
COc1ccccc1Nc1nc(NCCCN(C)C)nc(N)c1[N+](=O)[O-]	-28	?	?	?
O=C(NC1CC1)c1ccc(NC(=O)C2CCCCC2)cc1	-17	nt	6%	nt
O=C(Nc1ccc(F)cc1F)c1ccc(CN2CC(=O)N3CCCCC3C2=O)cc1 (configuration not stated)	15	nt	nt	nt
Cc1nn(C)cc1-c1cc(C(=O)O)c2ccccc2n1	-1	12%	-8%	-2%
Cc1ccc(S(=O)(=O)n2ccc3cccnc32)cc1	13	?	-1%	-19%
CC(C)c1ccc(Cc2cnc(NC(=O)c3ccc4c(c3)CC(c3ccccc3)OC4=O)s2)cc1 (configuration not stated)	-24	nt	nt	nt
O=C(C1=C[C@@H](c2ccc(Br)cc2)C[C@@H](OCc2ccc(CO)cc2)O1)N1CCN(Cc2ccc3c(c2)OCO3)CC1	nt	?	?	15µM*
COc1ccc(CCNC(=O)CCCn2c(=O)c3ccccc3n(CC(=O)Nc3c(C)cc(C)cc3C)c2=O)cc1OC	-8	nt	nt	nt
CC(=O)Nc1ccc(OCC(O)CN2CCN(c3cccc(Cl)c3)CC2)cc1 (configuration not stated)	-31	?	-14%	10µM*
O=C(NCC1CCCCC1)c1ccc2nc([C@@H]3O[C@H](CO)[C@@H](O)[C@H]3O)[nH]c2c1	-6	nt	nt	nt
CCN(CC)c1ccc(NC(=O)CSc2nnc3nc(C)cc(C)n23)cc1	-107*	?	10%	?
O=C(Nc1ccc(Cl)cn1)C1CCN(c2ncnc3c2nc2n3CCCCC2)CC1	-86*	10%	10µM*	?
COc1cc2c(cc1NC(=O)CSc1ccc(Cl)cc1)oc1ccccc12	-27	16%	10µM*	-18%
COc1cccc(NC(=O)CSc2ccc3nnc(CCNC(=O)c4ccccc4)n3n2)c1	11	-23%	4%	10µM*
COCCCNCCCOc1ccc(Cl)cc1C(C)(C)C	-27	?	7.1µM*	?
